Experimental data published in PubChem BioAssay AID431 (Sanford-Burnham Center for Chemical Genomics, 2006).
About 1,100 (1.7%) of roughly 63,000 compounds were called active. The full list was thinned out, with actives kept by preference. Results with a measured potency or affinity are listed apart. Values without a mark were called inactive.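 Rule for the calls: active = compounds whose percent cytotoxicity in the single-dose primary screen, scaled between solvent and toxic-drug controls, exceeds 50; inactive = the rest.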

Test: cytotoxicity in KRAS-transformed pancreatic duct cells, primary screen, cell-based, fluorescence, HTS (AID 431);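 note: 0% = DMSO solvent wells and 100% = doxorubicin-treated wells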
Settings: HPDE-C7K KRASV12 cells, Alamar Blue viability, 48 h; at 10 µM; active compounds read high

Row | SMILES | cytotoxicity
1 | CCCOC(=O)Nc1nc2ccccc2o1 | -0.4%
2 | O=C(Nc1ccc(CN2CCOCC2)cc1)c1cc2ccccc2o1 | 5.8%
3 | Cc1ccc(NC(=O)CC2Nc3ccccc3NC2=O)cc1Cl (stereo not drawn) | 51.6% (active)
4 | COc1cccc(Oc2cnc(N)nc2-c2ccc(OC)cc2O)c1 | 45.2%
5 | CCOc1ccc(N2CC(C(=O)Nc3cccc(C)c3C)CC2=O)cc1 (stereo not drawn) | 15.6%
6 | CCOCCCNS(=O)(=O)c1ccc2c(c1)OCCO2 | 11.2%
7 | CC(=O)N1CCc2ccc(C(=O)CN3CCN(c4cccc(C)c4C)CC3)cc21 | -16.3%
8 | CCOC(=O)NC1(C(F)(F)F)C(=O)NC(C)=C1C#N (stereo not drawn) | 2.9%
9 | CCOC(=O)c1cnc(SCC(=O)Nc2sc(C)c(C)c2C#N)nc1N | -2.2%
10 | c1ccc2c(c1)C(=NCC1CCCO1)NC2=NCC1CCCO1 (stereo not drawn) | 8.3%
11 | CN(c1ccccc1)S(=O)(=O)c1ccc(C(=O)Nc2nnc(-c3ccc(F)cc3)o2)cc1 | 62.8% (active)
12 | CCOC(=O)c1csc(NC(=O)c2ccccc2)n1 | -0.2%
13 | Cn1c(SCC(=O)Nc2ccc3c(c2)OCCO3)nnc1-c1ccco1 | 10.1%
14 | CC1=C(C(=O)Nc2ccccc2)C(c2ccco2)C(C#N)=C(SCC(=O)OC(C)C)N1 (stereo not drawn) | 49.2%
15 | CC(C)c1ccc(OC(=O)NCCO)cc1 | -6.6%
16 | CCC(c1nnnn1Cc1ccccc1)N(Cc1ccco1)Cc1cc2cc(OC)ccc2[nH]c1=O (stereo not drawn) | 22.2%
17 | C/C=C/COC(=O)c1[nH]c2c(c1C)C(=O)CC(c1ccc(N(C)C)cc1)C2 (stereo not drawn) | 10.6%
18 | COc1ccc(/C(O)=C2/C(=O)C(=O)N(CCN(C)C)C2c2ccccn2)cc1OC (stereo not drawn) | -9.5%
19 | O=C(O)CCC(=O)Nc1nnc(C(F)(F)F)s1 | -6.4%
20 | CC(NC(=O)NCC1CCCO1)(C(F)(F)F)C(F)(F)F (stereo not drawn) | -11.1%
21 | Oc1ccccc1C1Nc2cccc3cccc(c23)N1 | -2.4%
22 | O=C(CSc1nnc(Cc2ccccc2)o1)Nc1ccc(Br)cn1 | -11.2%
23 | CCC(c1nnnn1C1CCCC1)N(Cc1cccs1)Cc1cc2cc(C)ccc2[nH]c1=O (stereo not drawn) | 68.3% (active)
24 | COc1ccccc1C1C2CCCCC2(O)CCN1CC(=O)Nc1ccccc1 (stereo not drawn) | -7.4%

Row | SMILES | cytotoxicity
25 | O=c1c2ccccc2nc(SCc2ccccc2)n1Cc1ccco1 | -7%
26 | CCOC(=O)C1CCCN(c2nc3ccccc3nc2C(C#N)C(=O)OC(C)COC)C1 (stereo not drawn) | 31.8%
27 | CC1CCc2c(nc3ncnn3c2N2CCN(c3ccccc3F)CC2)C1 (stereo not drawn) | -5.6%
28 | COc1cc2c(=O)n(Cc3ccco3)c(=O)n(CC(=O)c3ccc(Br)cc3)c2cc1OC | 80.3% (active)
29 | C=CCOc1nc2c(c(=O)n(C)c(=O)n2C)n1Cc1ccc(Cl)cc1 | 64.6% (active)
30 | CCN(CC)CCCN1C(=O)C(=O)/C(=C(/O)c2ccc3c(c2)OCCO3)C1c1ccco1 (stereo not drawn) | 5.8%
31 | NS(=O)(=O)c1ccc(S(=O)(=O)NCCc2ccccc2)cc1 | -1.8%
32 | COCCNC(=O)CSc1nc(-c2ccc(OC)c(OC)c2)cc(C(F)(F)F)n1 | -8.7%
33 | Cc1ccc(C(=O)N2CCCC2)cc1S(=O)(=O)Nc1ccccc1 | -7%
34 | Cc1cc(NC(=O)c2ccc(Cn3nc(C)c(Br)c3C)o2)no1 | 6.8%
35 | COc1ccccc1CN(CC(=O)NCc1ccco1)C(=O)CNS(=O)(=O)c1ccccc1 | 1.2%
36 | CCN1C(=O)CC(C(=O)Nc2ccc(F)cc2)SC1=Nc1cccc(OC)c1 (stereo not drawn) | -9.1%
37 | CCOc1ccccc1NC(=O)Cn1nnc(C(=O)Nc2ccc(C)cc2)c1N | 5.2%
38 | Cc1ccc(S(=O)(=O)NCC(=O)OCC(=O)c2cccs2)cc1 | 4.8%
39 | COc1ccccc1NC(=O)c1cc2n(n1)C(C(F)(F)F)CC(c1ccc3c(c1)OCO3)N2 (stereo not drawn) | 41.8%
40 | COc1ccc(CCNS(=O)(=O)c2cccc(F)c2)cc1OC | -5.1%
41 | CCN(CC)CCN1C(=O)C(O)=C(C(=O)c2sc(C)nc2C)C1c1cccnc1 (stereo not drawn) | -8.8%
42 | COC(=O)Nc1nc2ccc(Sc3ccccc3)cc2[nH]1 | 57.5% (active)
43 | CCCC(C(=O)NCc1ccco1)N(C(=O)CNS(=O)(=O)c1ccc(Cl)cc1)C1CCCC1 (stereo not drawn) | 2.5%
44 | CCOc1ccc(-c2nc(N)ncc2-c2ccccc2)c(O)c1 | 8.3%
45 | COc1ccc(CCNC(=O)C2=COCCO2)cc1 | -8.1%
46 | CC1Cc2ccccc2N1C(=O)c1cc2c(=O)n3ccccc3nc2n1C (stereo not drawn) | 3.6%
47 | CCOc1ccc(-c2[nH]ncc2-c2ccc(OC)c(OC)c2)c(O)c1 | 51.8% (active)
48 | Cc1nc(N)sc1-c1csc(Nc2ccccc2)n1 | 49%

Row | SMILES | cytotoxicity
49 | C=CCOc1ccc(/C(O)=C2\C(=O)C(=O)N(CCOC)C2c2cccnc2)cc1 (stereo not drawn) | -14%
50 | CCOC(=O)N1CCN(c2nc(C)c3c(n2)CC(C)CC3=O)CC1 (stereo not drawn) | -14.7%
51 | CCOC(=O)c1[nH]c(C)c(C(=O)Nc2ccc(Cl)cc2)c1C | 10.1%
52 | CN1CCN(C(=O)c2ccc3ccccc3c2)CC1 | -8.1%
53 | CN(C)/C=C1/Sc2ccccc2C1=O | -18.3%
54 | CC1=C(C(=O)Nc2cccc(C)n2)C(c2ccc3c(c2)OCO3)C2=C(CC(c3ccco3)CC2=O)N1 (stereo not drawn) | 7.4%
55 | O=C(OCC(=O)N1CCN(C(=O)c2ccco2)CC1)c1cc(=O)c2ccccc2o1 | -1.9%
56 | FC(F)(F)c1cccc(N2CCN(Cc3cccnc3)CC2)c1 | 21.8%
57 | O=c1c2ccccc2nc(SCc2cc(F)cc3c2OCOC3)n1Cc1ccco1 | -5.3%
58 | Cc1csc(NC(=O)c2sc3nc(-c4cccs4)ccc3c2N)n1 | 72.2% (active)
59 | CCCN(CCC)S(=O)(=O)c1ccc(C(=O)Nc2nnc(-c3cccc(OC)c3)o2)cc1 | 62.9% (active)
60 | C=CCn1c(SCC(=O)N2CCN(C(=O)c3ccco3)CC2)nc2sc(CC)cc2c1=O | -11.5%
61 | Cc1ccc2[nH]c3c(c2c1)CN(C(=O)CN1CCN(c2ccccc2F)CC1)CC3 | 22.5%
62 | Cn1c(SCC(=O)NCc2cccs2)nnc1-c1cccs1 | -2.7%
63 | CCC1CCCCN1c1nc(-c2cccc(OC)c2O)nc2ccccc12 (stereo not drawn) | 8.3%
64 | O=C(NCCc1c[nH]c2ccccc12)c1ccc(S(=O)(=O)NCc2ccco2)cc1 | 51.2% (active)
65 | Cc1cccc(CN2CCN(C(c3ccccc3)c3ccc(Cl)cc3)CC2)c1 (stereo not drawn) | 85.4% (active)
66 | COc1ccc(OC)c(NS(=O)(=O)c2ccc(N3CCCC3=O)cc2)c1 | 79.5% (active)
67 | COc1ccc2[nH]c(=O)c(CN(C(=O)COc3ccccc3)C(C)C)cc2c1 | -31.9%
68 | O=c1cc(-c2ccccc2)[nH]c2ccccc12 | 46.8%
69 | O=C(CSc1nc(Nc2ccccc2)nc(N2CCOCC2)n1)Nc1ccc2c(c1)OCCO2 | 11.5%
70 | Cc1nnc(SCC(=O)N2CCN(S(=O)(=O)c3ccccc3)CC2)[nH]c1=O | 1.8%
71 | CC(=O)c1cc(F)c(N2CCCC2)cc1C | -6.1%
72 | Cc1nc(Nc2ccccc2)[nH]c(=O)c1CCC(C)C | -10.7%

Row | SMILES | cytotoxicity
73 | O=C1c2ccccc2-c2onc3ccc(NCc4ccco4)c1c23 | 51.6% (active)
74 | c1ccc2nc3c(nc2c1)sc1nc2ccccc2n13 | -4%
75 | CC1CCN(CCNC(=O)C2CCCN(S(=O)(=O)c3cccc4nonc34)C2)CC1 (stereo not drawn) | -4.5%
76 | c1ccc2c(c1)[nH]c1c(NCC3CCCO3)ncnc12 (stereo not drawn) | 6.1%
77 | CCc1nnc(NC(=O)c2ccc(S(=O)(=O)N(CC(C)C)CC(C)C)cc2)o1 | 47.6%
78 | Cc1nc(N)c(C#N)c(-c2ccccc2)c1C | 18.7%
79 | Cc1cc(N2C(=O)C(O)=C(C(=O)c3ccco3)C2c2cccnc2)no1 (stereo not drawn) | -10.4%
80 | Clc1ccc2nc(NC3=NCN(CCN4CCOCC4)CN3)nc(-c3ccccc3)c2c1 | 8.5%
81 | CC1(C)CC(=O)C(C=NCC2CCCO2)=C(O)C1 (stereo not drawn) | -19.7%
82 | CCCc1ccc(Oc2cn[nH]c2-c2ccc(O)c(C)c2O)cc1 | 119% (active)
83 | O=C(NC1CCCCC1)c1ccc(S(=O)(=O)NCc2ccco2)cc1 | -0.5%
84 | CC(C)c1ccc(NC(=O)C(c2ccccc2)N2CCN(C(=O)c3ccco3)CC2)cc1 (stereo not drawn) | -11.8%
85 | COc1ccc(OC)c(Nc2cc(-c3ccccc3)nc(N)n2)c1 | 57.6% (active)
86 | CCOc1ccc(NS(=O)(=O)c2ccc3[nH]c(=O)oc3c2)cc1 | 11.8%
87 | O=S(=O)(c1ccc(F)cc1)N1CCN(c2ncnc3c2cnn3-c2ccccc2)CC1 | -6.5%
88 | CCOC(=O)c1c(CN2CCCCC2)n(C)c2cc(Br)c(OC)cc12 | 16.9%
89 | COc1ccc(-n2nnnc2SCC(=O)NCCc2ccc(OC)c(OC)c2)cc1 | -3.9%
90 | COc1cc(C2Nc3cc(Cl)c(S(N)(=O)=O)cc3S(=O)(=O)N2)cc(OC)c1OC (stereo not drawn) | -17.3%
91 | CCNc1nc(CC)nc2c1oc1ccccc12 | -17.1%
92 | Cc1nn(Cc2ccc(C(=O)NC3CCCCC3)o2)c(C)c1Br | 10.5%
93 | CC(C)(NO)/C(=N/O)c1ccc(Br)cc1 | -3.6%
